The panel holds about 83,000 compounds, 20% with a hit somewhere; the sample as a whole holds those more often.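 Cell lines were cultured in 96-well plates, exposed to a single compound concentration, and assessed for percent growth 48 hours later.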 Values without a mark were called inactive. Active and inactive are the calls of the source. How the source made its calls: active means growth percent below 10; inactive means the rest.
Each compound was assayed on SK-MEL-2 melanoma (assay: NCI-60 one-dose screen, 48 h (100 = growth as untreated, 0 = no growth, -100 = all killed)). Conditions: 10 µM unless noted.

SMILES | growth
O=C(NNc1nc2cc(C(F)(F)F)ccc2n2cccc12)c1cnccn1 | -73.1% (active)
Cc1cccc(NC(=O)[C@]23CCC(C)(C)CC2C2=CCC4[C@@]5(C)C[C@@H](O)[C@H](O)[C@@](C)(CO)C5CC[C@@]4(C)[C@]2(C)CC3)c1 (stereo partly specified) | 32.2%
CCCCSc1nc(NCCc2c[nH]c3ccccc23)c(C#N)c(-c2ccc(F)cc2)n1 | 72%
COc1ccc(-c2ccnc(SCc3cc4cc(Cl)ccc4[nH]c3=O)n2)cc1 | 99%
O=c1[nH]c2ccccc2cc1CSc1nccc(-c2ccc3ccccc3c2)n1 | 84.5%
CCCCCCCCc1ccc(S(=O)(=O)Nc2ccc(CC)cc2C(=O)O)cc1 | 86.7%
COc1cc(OC)c2c3nc4cc(C)c(C)cc4nc3n(CCN(C)C)c2c1 | 101%
N#Cc1c(-c2cccc(O)c2O)cc(-c2ccc3ccccc3c2)[nH]c1=O | 98.8%
O=c1[nH]n(C(=S)N/N=C/c2ccccc2Cl)c(=O)c2ccccc12 | -33% (active)
COc1ccc(C(=O)/C=C/c2cccc(Cl)c2Cl)cc1S(N)(=O)=O | 74.4%
COc1ccc(C(=O)/C=C/c2cccnc2)cc1S(N)(=O)=O | 104%
Cc1cc2nc3c4ccccc4n(CC4=NCCN4)c3nc2cc1C | 66.7%
CCCCCCCCc1ccc(C(=O)Nc2cccc(P(=O)(O)O)c2)cc1 | 106%
Cc1cc2nc3c([nH]c2cc1C)c1ccc(=O)cc1n3CCN(C)C | 73.4%
O=C(c1ccc(Cl)cc1)c1ccc(OCCCN2CCN(c3ccncc3)CC2)cc1 | 70.1%
CCCCSc1nc(NCCc2c[nH]c3ccccc23)c(C#N)c(-c2ccccc2)n1 | 74%
O=C1N/C(=N\c2nccs2)S/C1=C\C=C/c1ccccc1 | 37.7%
CC(=O)OC[C@@]1(C)C2CC[C@]3(C)C(CC=C4C5CC(C)(C)CC[C@]5(C(=O)Nc5cccc(C)c5)CC[C@]43C)[C@@]2(C)C[C@@H](OC(C)=O)[C@@H]1OC(C)=O (stereo partly specified) | 38.7%
COc1ccc(C(SCCNCc2cc(N(C)C)ccn2)(c2ccccc2)c2ccccc2)cc1 | -34.9% (active)

SMILES | growth
O=c1onc(-c2cc3ccccc3nc2Cl)n1-c1cccc2ccccc12 | 19.6%
COc1ccc(C2=NN(c3ccccc3)C(c3ccc(OCc4ccccc4)c(OC)c3)C2)cc1OC (stereo unspecified) | 86.5%
Nc1n[nH]c2cccc(C#Cc3cccc(NC(=O)c4cccc(Cl)c4)c3)c12 | 12.7%
O=C(Cn1c2c(sc1=O)[C@H]1[C@@H](O)[C@@H](O)[C@H](O)[C@@H]1CS2)N1CCOCC1 | 100%
CC(=O)Nc1cccc(Nc2nc(N[C@H]3CCCc4ccccc43)c3ccccc3n2)c1 | 123%
N/C(=N\c1nc2ccccc2s1)NC(=O)NCCCCCCO | 50.1%
COc1ccc2c(c1)C(=N/N=C(\C)c1ccc(OC)c(S(N)(=O)=O)c1)C(=O)N2 | 92.6%
CCCSc1nc(NCCc2c[nH]c3ccccc23)c(C#N)c(-c2ccc(F)cc2)n1 | 92%
O=c1[nH]c2ccccc2cc1CSc1cccc(Nc2nccc(-c3ccc4ccccc4c3)n2)c1 | 98.3%
CCN(CC)c1ccnc(CNCCSC(c2ccccc2)(c2ccccc2)c2ccc(C)cc2)c1 | -92% (active)
CN(C)CCn1c2ccccc2c2nc3cc(C(F)(F)F)ccc3nc21 | 56.4%
CC1(C)CC[C@]2(C(=O)Nc3ccc(Br)cc3)CC[C@]3(C)C(=CCC4[C@@]5(C)C[C@@H](O)[C@H](O)[C@@](C)(CO)C5CC[C@]43C)C2C1 (stereo partly specified) | -19.8% (active)
CCC(C)(C)c1ccc(OCCCCCCN2CCN(c3ccncc3)CC2)cc1 | 71.6%
COc1ccc(C(=O)/C=C/c2ccc(Cl)c(Cl)c2)cc1S(N)(=O)=O | 66.9%
Cc1cc(N=C2NC(=O)CS2)n[nH]1 | 98.7%
Cc1ccc(C(=O)CSc2nc3ccc(F)cc3c(=O)n2-c2ccc(Cl)cc2)cc1 | 99.1%
COc1ccc(C(=O)/C=C/c2cccc(Br)c2)cc1S(N)(=O)=O | -26% (active)
Cc1sc(C(NC(=O)OCCn2c([N+](=O)[O-])cnc2C)C(F)(F)Cl)nc1-c1ccc(OC(F)(F)F)cc1 (stereo unspecified) | -90.7% (active)
COc1ccc(NC(=O)Cn2c3c(sc2=O)[C@H]2[C@@H](O)[C@@H](O)[C@H](O)[C@@H]2CS3)cc1 | 101%

These compounds were tested on EKVX NSCLC in the same assay as above. Conditions: 10 µM unless noted.

SMILES | growth
O=C(NNc1nc2cc(C(F)(F)F)ccc2n2cccc12)c1cnccn1 | -83.2% (active)
Cc1cccc(NC(=O)[C@]23CCC(C)(C)CC2C2=CCC4[C@@]5(C)C[C@@H](O)[C@H](O)[C@@](C)(CO)C5CC[C@@]4(C)[C@]2(C)CC3)c1 (stereo partly specified) | 11.5%
CCCCSc1nc(NCCc2c[nH]c3ccccc23)c(C#N)c(-c2ccc(F)cc2)n1 | 40.9%
COc1ccc(-c2ccnc(SCc3cc4cc(Cl)ccc4[nH]c3=O)n2)cc1 | 57.1%
O=c1[nH]c2ccccc2cc1CSc1nccc(-c2ccc3ccccc3c2)n1 | 49.4%
CCCCCCCCc1ccc(S(=O)(=O)Nc2ccc(CC)cc2C(=O)O)cc1 | 90.5%
COc1cc(OC)c2c3nc4cc(C)c(C)cc4nc3n(CCN(C)C)c2c1 | 89.9%
N#Cc1c(-c2cccc(O)c2O)cc(-c2ccc3ccccc3c2)[nH]c1=O | 74.5%
O=c1[nH]n(C(=S)N/N=C/c2ccccc2Cl)c(=O)c2ccccc12 | -35.4% (active)
COc1ccc(C(=O)/C=C/c2cccc(Cl)c2Cl)cc1S(N)(=O)=O | 0.538% (active)
COc1ccc(C(=O)/C=C/c2cccnc2)cc1S(N)(=O)=O | 63.3%
Cc1cc2nc3c4ccccc4n(CC4=NCCN4)c3nc2cc1C | 60.4%
CCCCCCCCc1ccc(C(=O)Nc2cccc(P(=O)(O)O)c2)cc1 | 103%
Cc1cc2nc3c([nH]c2cc1C)c1ccc(=O)cc1n3CCN(C)C | 76.7%
O=C(c1ccc(Cl)cc1)c1ccc(OCCCN2CCN(c3ccncc3)CC2)cc1 | 32.6%
CCCCSc1nc(NCCc2c[nH]c3ccccc23)c(C#N)c(-c2ccccc2)n1 | 32.9%
O=C1N/C(=N\c2nccs2)S/C1=C\C=C/c1ccccc1 | 27.5%
CC(=O)OC[C@@]1(C)C2CC[C@]3(C)C(CC=C4C5CC(C)(C)CC[C@]5(C(=O)Nc5cccc(C)c5)CC[C@]43C)[C@@]2(C)C[C@@H](OC(C)=O)[C@@H]1OC(C)=O (stereo partly specified) | 30.7%
COc1ccc(C(SCCNCc2cc(N(C)C)ccn2)(c2ccccc2)c2ccccc2)cc1 | 9.49% (active)

SMILES | growth
O=c1onc(-c2cc3ccccc3nc2Cl)n1-c1cccc2ccccc12 | 29.5%
COc1ccc(C2=NN(c3ccccc3)C(c3ccc(OCc4ccccc4)c(OC)c3)C2)cc1OC (stereo unspecified) | 93%
Nc1n[nH]c2cccc(C#Cc3cccc(NC(=O)c4cccc(Cl)c4)c3)c12 | 44.9%
O=C(Cn1c2c(sc1=O)[C@H]1[C@@H](O)[C@@H](O)[C@H](O)[C@@H]1CS2)N1CCOCC1 | 100%
CC(=O)Nc1cccc(Nc2nc(N[C@H]3CCCc4ccccc43)c3ccccc3n2)c1 | 98.7%
N/C(=N\c1nc2ccccc2s1)NC(=O)NCCCCCCO | 19.6%
COc1ccc2c(c1)C(=N/N=C(\C)c1ccc(OC)c(S(N)(=O)=O)c1)C(=O)N2 | 90.3%
CCCSc1nc(NCCc2c[nH]c3ccccc23)c(C#N)c(-c2ccc(F)cc2)n1 | 50.8%
O=c1[nH]c2ccccc2cc1CSc1cccc(Nc2nccc(-c3ccc4ccccc4c3)n2)c1 | 95.4%
CCN(CC)c1ccnc(CNCCSC(c2ccccc2)(c2ccccc2)c2ccc(C)cc2)c1 | -84.9% (active)
CN(C)CCn1c2ccccc2c2nc3cc(C(F)(F)F)ccc3nc21 | 64.3%
CC1(C)CC[C@]2(C(=O)Nc3ccc(Br)cc3)CC[C@]3(C)C(=CCC4[C@@]5(C)C[C@@H](O)[C@H](O)[C@@](C)(CO)C5CC[C@]43C)C2C1 (stereo partly specified) | 15.5%
CCC(C)(C)c1ccc(OCCCCCCN2CCN(c3ccncc3)CC2)cc1 | 6.51% (active)
COc1ccc(C(=O)/C=C/c2ccc(Cl)c(Cl)c2)cc1S(N)(=O)=O | 24.1%
Cc1cc(N=C2NC(=O)CS2)n[nH]1 | 72.7%
Cc1ccc(C(=O)CSc2nc3ccc(F)cc3c(=O)n2-c2ccc(Cl)cc2)cc1 | 51.1%
COc1ccc(C(=O)/C=C/c2cccc(Br)c2)cc1S(N)(=O)=O | -68.4% (active)
Cc1sc(C(NC(=O)OCCn2c([N+](=O)[O-])cnc2C)C(F)(F)Cl)nc1-c1ccc(OC(F)(F)F)cc1 (stereo unspecified) | -98% (active)
COc1ccc(NC(=O)Cn2c3c(sc2=O)[C@H]2[C@@H](O)[C@@H](O)[C@H](O)[C@@H]2CS3)cc1 | 97.4%
